Neddyl block – inhibitors of human cullin neddylation; P61081+Q13564; actives 0.58% (n = 360,000); inhibition, % at 25 µM; TR-FRET cullin neddylation, biochemical; AID 651699; in the data active = inhibition above about 36%
NPR1 activator – GC-A (human) enzyme activation; HEK293 GC-A cells, cGMP TR-FRET, EC30 ANP; 0% at EC30 ANP, 100% saturating ANP; actives 0.14% (n = 370,000); activation, % at 10 µM; in the data active = activation above about 40%
GC-B act – GC-B (human) receptor activation | actives 0.11% (n = 370,000) | activation, % at 10 µM | AID 1920062 | HEK293-GC-B cells, CNP EC30, cGMP TR-FRET; 0% at EC30 CNP, 100% saturating CNP | P20594;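 active = activation at 10 µM reaching about 35% in either raw or pattern-adjusted values, limit read from the data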
NadD inh – NadD (S. aureus) enzyme inhibition. actives 0.78% (n = 360,000). AID 602399. purified NadD enzyme, colorimetric absorbance read-out. inhibition, % at 20 µM; in the data active = inhibition above about 26%
NadD inh conf – confirmation of Staphylococcus aureus NadD inhibitors; shares compounds with NadD inh; purified S. aureus NadD, colorimetric enzyme assay; inhibition, % at 20 µM; actives 13% (n = 2,000); AID 624309; in the data active = inhibition mostly above about 42%, no sharp cut-off; inactive = mostly below about 42%
Neddyl conf – confirmation of human cullin neddylation inhibitors; TR-FRET cullin neddylation biochemical assay; actives 13% (n = 1,800); shares compounds with Neddyl block; calls only at 25 µM; in the data active = inhibition above about 40%;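 also: neddylation substrate is the cullin 1 ring ligase complex with SKP2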
A number is an active result; n = inactive; x = not tested or not shown; + = active, no number. Shown are actives, neighbours in structure and some others; about 1.5% of the full set was active somewhere.

SMILES	Neddyl block	NPR1 activator	GC-B act	NadD inh	others
CC(=O)c1ccc2c(c1)C1C(Cl)C(Sc3ccccc3[N+](=O)[O-])CC1C(c1ccccc1[N+](=O)[O-])N2 (stereo not given)	n	n	75	68	NadD inh conf=n
CCCCn1c(O)c(/C=N/NC(=O)c2ccncc2)c(=O)[nH]c1=S	40	n	n	n
Cc1cccc(C)c1-n1nnnc1C(CCc1ccccc1)N1CCC2(CC1)C(=O)NCN2c1ccccc1 (stereo not given)	n	n	n	41	NadD inh conf=n
CCCCCCC(=O)N/N=C/c1c(O)n(CCCC)c(=S)[nH]c1=O	50	n	n	n	Neddyl conf=n
CCCCC(=O)N/N=C/c1c(O)n(CCc2ccccc2)c(=O)[nH]c1=O	45	n	n	n	Neddyl conf=n
O=C1NC(=O)C(Sc2ccccc2[N+](=O)[O-])C(=O)N1	n	n	n	n
NC(N)=N/N=C/c1ccc(N2CCOCC2)cc1	54	n	n	n	Neddyl conf=n
CC(C)S(=O)(=O)N1Cc2ccc(Br)cc2-n2nncc2C1	x	n	n	x
CC1(O)CCC2C3CCC4=CC(=O)CCC4=C3C=CC21C (stereo not given)	40	n	n	n	Neddyl conf=n
N#CCCC#N	x	n	n	x
Cc1ccc(OC(=O)N(C)C[C@H]2OCc3cnnn3CCCC(=O)N([C@@H](C)CO)C[C@@H]2C)cc1	x	n	n	x
Cc1ccc(-n2nc(C)cc2NC(=O)COc2cc(C)cc3oc(=O)c4c(c23)CCC4)cc1	43	n	n	n	Neddyl conf=n
O=C(NCCN1CCC2(CC1)C(=O)NCN2c1ccccc1)c1ccc(Cl)cc1	x	n	n	x
COc1cc2c(cc1O)CC1c3c(cc(O)c(OC)c3-2)CCN1C (stereo not given)	43	n	n	n
COc1ccc(/C=N\N=C(N)N)cc1	n	n	n	n
Clc1cc(Cl)cc(CN2Cc3ccccc3-n3nncc3C2)c1	x	n	n	x
CC[C@@H](CO)NC(=O)[C@@H]1C=C2c3cccc4[nH]cc(c34)C[C@H]2N(C)C1	45	n	n	n
O=C1NCN(c2ccccc2)C12CCN(C(c1cccc3ccccc13)c1nnnn1C1CCCCC1)CC2 (stereo not given)	n	n	n	30	NadD inh conf=n
O=C(NCCCN1CC1)Nc1cccc2ccccc12	n	n	n	34	NadD inh conf=n
COP(=O)(OC)C(C)NC(=O)OCc1ccccc1 (stereo not given)	x	n	n	x
O=C(O)c1ccc(-[n+]2c(-c3ccccc3)cc(-c3ccccc3)cc2-c2ccccc2)cc1	n	n	n	n
CN1C2CCC1C(C(=O)Oc1ccccc1)C(c1ccc(Cl)cc1)C2 (stereo not given)	x	n	n	x
Cc1ccc(-c2cc(-c3ccccc3)cc(-c3ccccc3)[n+]2-c2ccc(C(=O)O)cc2)cc1	34	n	n	n	Neddyl conf=+
Cn1c(O)c(/C=N/NC(=O)c2ccncc2)c(=O)[nH]c1=S	n	n	n	n
COC(=O)C1CC(OC(C)=O)C(=O)[C@H]2C1(C)CC[C@H]1C(=O)OC(c3ccoc3)CC12C (stereo not given in full)	x	n	n	x
COc1cc2c(cc1OC)-c1c(OC)c(OC)cc3c1[C@H](C2)N(C)CC3	n	n	n	n

Source: PubChem BioAssay
